# Where a name gives a salt, the structure may show the parent alone.
# Tests used:
# Conditions in all cases: 10 µM; exposure time: 3 h pre-incubation + 3 h imaging
# [1] = tested on: Danio rerio larvae (5 dpf); experiment: habituation to 1-s acoustic pulses, difference vs DMSO (percentage points (treated minus DMSO)); higher = more of the behaviour than the DMSO vehicle control
# Outline: (§1)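 5-dpf wild-type zebrafish larvae in 96-well ProxiPlates were exposed to library drugs at 10 µM (diluted 1000× from DMSO stocks into egg water). There were 48 larvae per drug, exposed 3 h before and 3 h during imaging at 28.5 °C. Images taken every 6 s covered a 3-h program of rest, moving coloured lines and acoustic pulses, and an ImageJ macro scored movement and upper-half location. Each behaviour score is the treated-group mean minus the DMSO vehicle mean, in percentage points.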
# [2] = tested on: Danio rerio larvae (5 dpf); experiment: startle response to 20-s acoustic pulses, difference vs DMSO (percentage points (treated minus DMSO)); higher = more of the behaviour than the DMSO vehicle control
# Outline: as §1
# [3] = tested on: Danio rerio larvae (5 dpf); experiment: excitability to 1-s acoustic pulses, difference vs DMSO (percentage points (treated minus DMSO)); higher = more of the behaviour than the DMSO vehicle control
# Outline: as §1
# [4] = tested on: Danio rerio larvae (5 dpf); experiment: optomotor response to fast red moving lines, difference vs DMSO (percentage points (treated minus DMSO)); higher = more of the behaviour than the DMSO vehicle control
# Outline: as §1
# [5] = tested on: Danio rerio larvae (5 dpf); experiment: activity during period 15 (no stimuli), difference vs DMSO (percentage points (treated minus DMSO)); higher = more of the behaviour than the DMSO vehicle control
# Outline: as §1
structure (smiles),measurement,setting,value
NC(=O)OCC(COC(N)=O)c1ccccc1 [Felbamate],habituation to 1-s acoustic pulses,[1],2.95
same,startle response to 20-s acoustic pulses,[2],2.22
O=C1CCc2ccc(OCCCCN3CCN(c4cccc(Cl)c4Cl)CC3)cc2N1 [Aripiprazole],excitability to 1-s acoustic pulses,[3],16.5
Cc1cccc(C)c1OCC(C)N (configuration not stated) [Mexiletine hydrochloride],optomotor response,[4],0.599
NS(=O)(=O)c1cc(C(=O)O)c(NCc2ccco2)cc1Cl [Furosemide],habituation to 1-s acoustic pulses,[1],1.08
O=C(O)C[C@H](O)C[C@H](O)/C=C/c1c(C2CC2)nc2ccccc2c1-c1ccc(F)cc1 [Pitavastatin calcium],excitability to 1-s acoustic pulses,[3],0.628
CCOc1ccccc1OCCN[C@H](C)Cc1ccc(OC)c(S(N)(=O)=O)c1 [Tamsulosin hydrochloride],habituation to 1-s acoustic pulses,[1],-0.195
same,excitability to 1-s acoustic pulses,[3],14.9
same,startle response to 20-s acoustic pulses,[2],3.87
same,optomotor response,[4],-10.3
Clc1ccc2nsnc2c1NC1=NCCN1 [Tizanidine hydrochloride],habituation to 1-s acoustic pulses,[1],-2.36
CCCc1nc2c(C)cc(-c3nc4ccccc4n3C)cc2n1Cc1ccc(-c2ccccc2C(=O)O)cc1 [Telmisartan],startle response to 20-s acoustic pulses,[2],3.69
CC(C)c1nc(CN(C)C(=O)N[C@H](C(=O)N[C@@H](Cc2ccccc2)C[C@H](O)[C@H](Cc2ccccc2)NC(=O)OCc2cncs2)C(C)C)cs1 [Ritonavir],activity during period 15,[5],-8.67
same,startle response to 20-s acoustic pulses,[2],1.92
CC(C)C(=O)OCC(=O)[C@@]12O[C@H](C3CCCCC3)O[C@@H]1C[C@H]1[C@@H]3CCC4=CC(=O)C=C[C@]4(C)[C@H]3[C@@H](O)C[C@@]12C [Ciclesonide],habituation to 1-s acoustic pulses,[1],-1.43
COC(=O)C1=C(C)NC(C)=C(C(=O)OC(C)C)C1c1cccc2nonc12 (configuration not stated) [Isradipine],habituation to 1-s acoustic pulses,[1],-13.5
same,excitability to 1-s acoustic pulses,[3],19.8
COc1cc(N)c(Cl)cc1C(=O)NC1CCN(CCCOc2ccc(F)cc2)CC1OC (configuration not stated) [Cisapride],optomotor response,[4],9.11
CCN(CC)CCNC(=O)c1c(C)[nH]c(/C=C2\C(=O)Nc3ccc(F)cc32)c1C [Sunitinib malate],habituation to 1-s acoustic pulses,[1],4.25
same,excitability to 1-s acoustic pulses,[3],14.4
CN/C(=N\CCSCc1nc[nH]c1C)NC#N [Cimetidine],startle response to 20-s acoustic pulses,[2],7.14
same,optomotor response,[4],-7.27
OC(c1cc(C(F)(F)F)nc2c(C(F)(F)F)cccc12)C1CCCCN1 (configuration not stated) [Mefloquine hydrochloride],habituation to 1-s acoustic pulses,[1],0.613
same,optomotor response,[4],-3.95
CN1CCN(CCCN2c3ccccc3Sc3ccc(Cl)cc32)CC1 [Prochlorperazine dimaleate],excitability to 1-s acoustic pulses,[3],23.6
O=C(O[C@@H]1C[C@@H]2C[C@H]3C[C@H](C1)N2CC3=O)c1c[nH]c2ccccc12 [Dolasetron mesylate],habituation to 1-s acoustic pulses,[1],2.06
same,startle response to 20-s acoustic pulses,[2],2.42
